From PubChem BioAssay AID651558 (National Center for Advancing Translational Sciences (NCATS), 2012)
The campaign covered roughly 1,200 compounds. About 480 (40%) were called active. Inconclusive results (about 29%) are left out. The call rests on the fitted dose curve; in most records, active means well fitted inhibition curve with a large enough effect; inconclusive means small, poorly fitted or top-dose-only effect; inactive means no such curve, though single readings can be large or run the other way. Some of the results follow. A call without a number means that no potency is given here.

Test: qHTS Assay to Find Inhibitors of Chronic Active B-Cell Receptor Signaling: Hit Validation in Primary Screen; further: nearly all actives have a fitted effect of over 75% in size
Settings: ABC-DLBCL IkB-luc/CBR ratio luminescence, 4 h; series mostly up to 46.1 µM
Procedure, shortened: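 Concentration series (3 nM to 46 uM) tested on TMD8 cells induced with doxycycline for 4 h. Filter-corrected green (IkBa fusion) over red (unfused) luciferase signal; Data were normalised to 10 uM MG-132 and untreated cell wells.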
Potency means the concentration at half of the fitted maximal effect.

Structure (SMILES) | Potency
CCOC(=O)COc1cccc2c(=O)n(CC(=O)NCc3ccccc3)ccc12 | inactive
Oc1[nH]c2ccccc2c1N=NC(=S)N1CCOCC1 | inactive
COCCNC(=S)N/N=C(\C)c1ccc(Cl)s1 | inactive
COc1cc(C(=O)NC2CCN(Cc3nnnn3Cc3ccc(F)cc3)CC2)cc(OC)c1OC | inactive
Cc1ccccc1OCCc1c(C)[nH]c(=S)[nH]c1=O | 11.6 µM (active)
O=C(OCC(=O)c1ccc[nH]1)c1ccc(Cl)c(Cl)c1 | inactive
CCCCNC(=S)N=Nc1c(O)[nH]c2ccccc12 | inactive
CCNC(=O)[C@H]1O[C@@H](n2cnc3c(N)nc(NCCc4ccc(CCC(=O)O)cc4)nc32)[C@H](O)[C@@H]1O | 0.0731 µM (active)
COc1ccc(-c2cc(C(=O)NN)[nH]n2)cc1OC | inactive
CCOc1ccc(S(=O)(=O)Nc2cc(OC)ccc2OC)cc1 | 4.61 µM (active)
Oc1ccc(Nc2nc(-c3cccnc3)cs2)cc1 | 16.4 µM (active)
COc1ccc(CCNCC(O)COc2cccc(Br)c2)cc1 (stereo not drawn) | inactive
C=CCNC(=S)NN=C1CCCCCCC1 | inactive
COc1ccc(-c2ccc(CCC(=O)O)n2-c2ccccc2OC)cc1 | inactive
Cc1ccccc1NC(=S)c1ccc2ccccc2n1 | inactive
O=C(COc1ccccc1-c1ccccc1)NN=C1CCCC1 | inactive
Cc1ccc2[nH]c(-c3ccccc3)cc(=O)c2c1 | 5.17 µM (active)
CCc1ccc(CNC(=O)Cc2ccc(NC(=O)C3=C(C)OCCS3)cc2)cc1 | 2.06 µM (active)
Cc1ccc(-c2oc3ncnc(N)c3c2-c2ccc(C)cc2)cc1 | inactive
Fc1cccc2sc(Nc3nnc(-c4ccccc4)o3)nc12 | 0.13 µM (active)
CCc1ccc(NC(=O)CSc2nc(=O)n(CCCN3CCOCC3)c3c2CCCC3)cc1 | inactive

Structure (SMILES) | Potency
COc1c(Cl)cc(C(=O)NN)cc1Cl | inactive
Cc1ccc2[nH]c(C(=O)N/N=C/c3ccccc3C(=O)O)c(-c3ccccc3)c2c1 | inactive
CC(/C=N/NC(=O)c1cc(-c2ccccc2)nc2ccccc12)=C\c1ccco1 | 5.8 µM (active)
COc1ccc(-c2c(C)nn3c(N)c(C#N)cnc23)cc1OC | 20.6 µM (active)
Nc1ncnc2c1ncn2[C@@H]1O[C@H](CNCc2ccc(-c3cc(C(F)(F)F)ccc3Cl)o2)[C@@H](O)[C@H]1O | inactive
CCn1ncc(C2=NOC(C(=O)NCc3ccccc3)C2)c1C (stereo not drawn) | 18.4 µM (active)
COc1ccc(NS(=O)(=O)c2cc(-c3cnc(C4CC4)o3)ccc2C)cc1 | 23.1 µM (active)
COc1ccc(/C=C/C(=O)c2cc(Br)ccc2OC(=O)c2ccco2)cc1OC | 5.8 µM (active)
COc1ccc(-c2csc(C3=C(O)CN(CCCN4CCCC4=O)C3=N)n2)cc1OC | 18.4 µM (active)
CN(C)c1nc(=Nc2cccc(Cl)c2)ss1 | 20.6 µM (active)
O=c1cc(-c2ccccc2)[nH]c2ccc(F)cc12 | 10.3 µM (active)
CC1CCCCN1C(=S)NC(=O)c1cccs1 (stereo not drawn) | inactive
O=C(Oc1c(CN2CCOCC2)cc(Cl)c2cccnc12)c1ccccc1F | inactive
Cc1ccc(NC(=S)NNC(=S)Nc2ccc(C)cc2C)cc1 | 1.84 µM (active)
COc1ccc(C(=O)N/N=C/c2ccccc2OC(=O)c2ccccc2)cc1 | 0.651 µM (active)
CCCCN1C(=O)N(C)C2C1N(C)C(=O)N2CCCC (stereo not drawn) | inactive
N#CC1=C2SCC(O)(c3ccccc3)N2C(=O)CC1c1ccccc1 (stereo not drawn) | 18.4 µM (active)
CCOC(=S)SCC(=O)Nc1nc(-c2ccc(Br)cc2)cs1 | 3.66 µM (active)
CC(=O)c1ccc2c(c1)CC(C)C(=O)N2C (stereo not drawn) | inactive
COC(=O)Nc1nc2ccc(Sc3ccccc3)cc2[nH]1 | inactive
C#CCOCCOCCOCCNc1nc(N2CCN(C(=O)[C@H](C(C)C)n3cc(CCO)nn3)CC2)nc(N2CCN(C(=O)[C@H]([C@@H](C)CC)n3cc(CCCN=C(N)N)nn3)CC2)n1 | inactive

Structure (SMILES) | Potency
Cc1ccsc1/C=N/NC(=O)c1cc(-c2ccncc2)nc2ccccc12 | 1.64 µM (active)
COC(=O)c1ccc(Oc2cc(C)nc(-n3nc(C)cc3C)n2)cc1 | 3.26 µM (active)
CC(/C=N/NC(=O)c1cc(-c2ccncc2)nc2ccccc12)=C\c1ccco1 | 1.64 µM (active)
CCOc1ccccc1N1CSC2=C(C#N)C(c3c(OC)ccc4ccccc34)CC(=O)N2C1 (stereo not drawn) | inactive
OCc1ccnc2c(O)cccc12 | inactive
COc1ccc(OC)c(Nc2c3c(nc4ccccc24)CCC3)c1 | 14.6 µM (active)
Cn1c(=S)[nH]c2c(c1=O)C(C)(C)Cc1ccccc1-2 | inactive
COc1ccccc1-n1cnc2cc(NCc3cccs3)ccc21 | 16.4 µM (active)
CC1CCC2C(=O)N(c3ccc(C(=O)Oc4cccc5cccnc45)cc3)C(=O)C2C1 (stereo not drawn) | inactive
CCC1=Nc2cc(C(=O)NCc3cccnc3)ccc2Sc2ccc(C)cc21 | 18.4 µM (active)
O=C(Nc1ncc(Cc2ccc(SC(F)F)cc2)s1)c1ccccc1 | 18.4 µM (active)
Cc1csc(NC(=S)NC(=O)c2ccccc2)n1 | inactive
CN1CCN(Cc2cc(COCc3ccccc3)c3cccnc3c2O)CC1 | inactive
COc1ccc(NC(=S)NC(=O)/C=C/c2ccco2)cc1 | inactive
Cn1c(=O)n(C)c2cc(NS(=O)(=O)c3ccc(Br)s3)ccc21 | inactive
Cc1[nH]n(C(N)=S)c(=O)c1N=Nc1cccc(Cl)c1 | inactive
Cc1cccc(NC(=S)N/N=C/C(C)c2ccccc2)c1C (stereo not drawn) | inactive
C/C(=N\N1C(=O)c2ccccc2NC1c1ccco1)c1ccccc1O (stereo not drawn) | inactive
CCN(CC)S(=O)(=O)c1ccc(N2CCOCC2)c(NC(=O)c2c3c(nc4ccccc24)CCC3)c1 | inactive
COc1cc(C(=O)NNC(=O)C2CC=CCC2C(=O)O)cc(OC)c1OC (stereo not drawn) | inactive
COc1ccc2c(c1)C(C)=CC(C)(C)N2S(=O)(=O)c1ccc(Br)cc1 | 3.26 µM (active)
